Results reported in paper PMC7862700, “An all-to-all approach to the identification of sequence-specific readers for epigenetic DNA modifications on cytosine”.

Tests used:
Assay in all cases: DAPPL (digital affinity profiling via proximity ligation, sequencing); 10 mM Tris-HCl pH 7.5, 50 mM NaCl, 1 mM DTT, 4% glycerol, room temperature, 30 min; GST-TFs on glutathione beads, 16-mer random dsDNA library, 0.1% formaldehyde crosslink after washing; high values mean tight binding
Settings in all cases: protein: recombinant; tags: N-terminal GST; dsDNA, one strand shown
[1] = molecular target: T1, ELK1 (Homo sapiens, UniProt P19419 1-428)
T1 sequence: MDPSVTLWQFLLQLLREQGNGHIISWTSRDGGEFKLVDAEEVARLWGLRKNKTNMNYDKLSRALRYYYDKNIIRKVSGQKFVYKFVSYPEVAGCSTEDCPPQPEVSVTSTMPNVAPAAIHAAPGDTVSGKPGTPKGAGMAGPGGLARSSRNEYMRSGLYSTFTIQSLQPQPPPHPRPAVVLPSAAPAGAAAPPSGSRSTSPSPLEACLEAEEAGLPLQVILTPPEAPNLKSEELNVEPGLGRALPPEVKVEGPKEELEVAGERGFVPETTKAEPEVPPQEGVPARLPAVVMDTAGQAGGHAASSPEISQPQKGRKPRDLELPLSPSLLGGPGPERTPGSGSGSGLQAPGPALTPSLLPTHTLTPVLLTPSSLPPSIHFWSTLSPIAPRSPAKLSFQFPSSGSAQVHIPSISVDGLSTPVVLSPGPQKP
In short: (§1)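 Sequencing on an Illumina NextSeq500 followed washing, crosslinking with 0.1% formaldehyde, proximity ligation (BsaI/T4 ligase, 1 h, 37 °C) and PCR amplification of pools that had been incubated for 30 min at room temperature with 200 nmole of a random double-stranded 16-mer DNA library in Tris/NaCl/DTT/glycerol buffer. Each pool held DNA-barcoded human transcription factors, expressed in yeast as GST fusions and captured on glutathione beads, plus a tag-only sample. Binding signal is a hexamer's read frequency for a factor divided by its frequency in the tag-only sample.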

[2] = molecular target: ELF1 (Homo sapiens, UniProt P32519 1-619)
Sequence of ELF1 (P32519 whole entry): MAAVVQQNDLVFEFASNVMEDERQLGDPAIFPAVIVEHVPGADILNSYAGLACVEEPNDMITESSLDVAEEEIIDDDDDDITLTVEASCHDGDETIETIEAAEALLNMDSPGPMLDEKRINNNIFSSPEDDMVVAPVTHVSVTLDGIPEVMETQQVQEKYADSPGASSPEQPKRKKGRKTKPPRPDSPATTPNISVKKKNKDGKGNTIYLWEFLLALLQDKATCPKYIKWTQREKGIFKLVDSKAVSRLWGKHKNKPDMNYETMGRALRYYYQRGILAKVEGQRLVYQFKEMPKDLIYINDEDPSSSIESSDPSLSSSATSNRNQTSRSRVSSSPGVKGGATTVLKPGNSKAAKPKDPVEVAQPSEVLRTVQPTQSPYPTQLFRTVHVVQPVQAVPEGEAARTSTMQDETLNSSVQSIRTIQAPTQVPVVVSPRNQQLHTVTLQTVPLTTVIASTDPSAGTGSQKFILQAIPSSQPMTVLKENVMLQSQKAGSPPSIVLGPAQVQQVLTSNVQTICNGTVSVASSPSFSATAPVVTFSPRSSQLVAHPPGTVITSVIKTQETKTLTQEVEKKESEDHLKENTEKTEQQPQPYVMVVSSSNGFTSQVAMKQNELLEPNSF
In short: as §1

[3] = molecular target: T2, EHF (Homo sapiens, UniProt Q9NZC4 1-300)
T2 sequence: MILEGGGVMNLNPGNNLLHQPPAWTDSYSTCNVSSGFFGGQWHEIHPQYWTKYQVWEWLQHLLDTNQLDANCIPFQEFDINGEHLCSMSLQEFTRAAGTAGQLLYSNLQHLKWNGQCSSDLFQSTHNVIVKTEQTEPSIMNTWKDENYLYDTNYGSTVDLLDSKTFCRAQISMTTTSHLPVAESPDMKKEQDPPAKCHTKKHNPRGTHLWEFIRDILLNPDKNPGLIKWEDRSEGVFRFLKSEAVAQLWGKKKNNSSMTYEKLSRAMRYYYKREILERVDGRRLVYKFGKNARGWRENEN
In short: as §1

[4] = molecular target: ETV5 (Homo sapiens, UniProt P41161 1-510)
Sequence of ETV5 (P41161 whole entry): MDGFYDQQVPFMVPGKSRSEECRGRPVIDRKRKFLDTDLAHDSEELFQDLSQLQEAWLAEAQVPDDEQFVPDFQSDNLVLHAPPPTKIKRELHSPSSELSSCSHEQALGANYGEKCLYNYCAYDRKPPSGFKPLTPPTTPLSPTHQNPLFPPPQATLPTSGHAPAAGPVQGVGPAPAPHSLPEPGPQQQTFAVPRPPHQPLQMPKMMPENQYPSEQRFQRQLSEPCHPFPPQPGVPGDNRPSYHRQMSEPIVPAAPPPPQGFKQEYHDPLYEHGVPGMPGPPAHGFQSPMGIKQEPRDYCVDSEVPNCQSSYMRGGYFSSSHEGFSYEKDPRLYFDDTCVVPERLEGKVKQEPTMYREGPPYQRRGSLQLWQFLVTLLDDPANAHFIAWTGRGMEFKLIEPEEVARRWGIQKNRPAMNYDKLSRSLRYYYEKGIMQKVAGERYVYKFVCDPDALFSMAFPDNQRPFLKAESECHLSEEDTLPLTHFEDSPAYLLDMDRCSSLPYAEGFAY
In short: as §1

[5] = molecular target: ELF4 (Homo sapiens, UniProt Q99607 1-663)
Sequence of ELF4 (Q99607 whole entry): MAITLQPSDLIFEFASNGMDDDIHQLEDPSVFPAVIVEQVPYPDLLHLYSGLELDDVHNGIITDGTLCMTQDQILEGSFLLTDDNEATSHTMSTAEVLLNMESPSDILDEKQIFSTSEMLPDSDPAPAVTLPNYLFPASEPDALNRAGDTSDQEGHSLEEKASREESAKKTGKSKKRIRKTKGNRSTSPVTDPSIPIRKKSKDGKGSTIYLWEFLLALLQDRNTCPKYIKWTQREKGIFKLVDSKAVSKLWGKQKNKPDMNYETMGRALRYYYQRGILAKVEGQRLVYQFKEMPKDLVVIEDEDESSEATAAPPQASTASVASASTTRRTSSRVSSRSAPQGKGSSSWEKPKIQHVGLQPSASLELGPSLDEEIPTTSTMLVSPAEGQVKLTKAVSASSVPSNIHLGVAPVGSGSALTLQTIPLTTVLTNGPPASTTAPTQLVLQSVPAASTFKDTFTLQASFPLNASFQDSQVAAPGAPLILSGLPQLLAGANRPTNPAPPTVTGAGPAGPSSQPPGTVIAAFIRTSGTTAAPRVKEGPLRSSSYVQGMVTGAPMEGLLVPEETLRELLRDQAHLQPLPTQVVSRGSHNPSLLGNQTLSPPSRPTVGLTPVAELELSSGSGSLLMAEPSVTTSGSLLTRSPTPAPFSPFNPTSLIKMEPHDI
In short: as §1

[6] = molecular target: T3, ELK4 (Homo sapiens, UniProt P28324-2 1-405)
T3 sequence: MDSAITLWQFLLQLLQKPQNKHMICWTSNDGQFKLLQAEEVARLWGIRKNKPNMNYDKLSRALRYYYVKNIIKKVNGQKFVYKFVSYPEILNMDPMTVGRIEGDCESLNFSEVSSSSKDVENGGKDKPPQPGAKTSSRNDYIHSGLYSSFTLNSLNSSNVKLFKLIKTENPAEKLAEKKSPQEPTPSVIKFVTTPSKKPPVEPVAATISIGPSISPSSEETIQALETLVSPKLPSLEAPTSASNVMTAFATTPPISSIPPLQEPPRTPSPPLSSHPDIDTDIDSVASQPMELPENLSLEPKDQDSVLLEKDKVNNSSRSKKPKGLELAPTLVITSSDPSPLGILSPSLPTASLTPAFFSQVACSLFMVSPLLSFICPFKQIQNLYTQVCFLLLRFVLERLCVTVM
In short: as §1

[7] = molecular target: ETV1 (Homo sapiens, UniProt P50549 1-477)
Sequence of ETV1 (P50549 whole entry): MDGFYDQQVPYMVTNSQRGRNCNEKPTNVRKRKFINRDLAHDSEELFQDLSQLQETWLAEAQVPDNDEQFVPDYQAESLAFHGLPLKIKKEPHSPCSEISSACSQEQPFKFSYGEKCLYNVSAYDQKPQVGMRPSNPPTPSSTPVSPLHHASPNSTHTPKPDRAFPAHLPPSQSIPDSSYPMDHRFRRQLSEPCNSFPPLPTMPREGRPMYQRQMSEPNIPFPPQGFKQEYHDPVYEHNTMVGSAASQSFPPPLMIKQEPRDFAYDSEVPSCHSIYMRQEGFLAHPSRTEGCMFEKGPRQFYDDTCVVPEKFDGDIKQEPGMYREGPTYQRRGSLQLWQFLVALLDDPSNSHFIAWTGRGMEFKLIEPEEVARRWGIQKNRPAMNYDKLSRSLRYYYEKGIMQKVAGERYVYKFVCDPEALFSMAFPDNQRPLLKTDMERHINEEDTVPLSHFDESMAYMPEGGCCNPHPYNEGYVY
In short: as §1

[8] = molecular target: T4, ETV7 (Homo sapiens, UniProt Q9Y603 1-341)
T4 sequence: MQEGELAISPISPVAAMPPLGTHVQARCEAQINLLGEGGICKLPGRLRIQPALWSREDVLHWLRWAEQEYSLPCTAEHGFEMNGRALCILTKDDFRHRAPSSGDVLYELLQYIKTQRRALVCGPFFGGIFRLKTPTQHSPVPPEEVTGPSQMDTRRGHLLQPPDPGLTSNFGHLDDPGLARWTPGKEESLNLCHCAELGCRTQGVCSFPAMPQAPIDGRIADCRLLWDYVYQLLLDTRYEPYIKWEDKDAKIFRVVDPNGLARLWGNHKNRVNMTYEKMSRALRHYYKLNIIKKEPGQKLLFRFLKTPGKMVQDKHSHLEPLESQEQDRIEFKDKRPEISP
In short: as §1

[9] = molecular target: T5, ETV3 (Homo sapiens, UniProt P41162-2 1-143)
T5 sequence: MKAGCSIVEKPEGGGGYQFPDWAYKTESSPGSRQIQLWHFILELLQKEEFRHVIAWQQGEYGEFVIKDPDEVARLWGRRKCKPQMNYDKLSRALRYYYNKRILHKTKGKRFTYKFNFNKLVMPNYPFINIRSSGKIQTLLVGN
In short: as §1

[10] = molecular target: T6, ERG (Homo sapiens, UniProt P11308 1-479)
T6 sequence: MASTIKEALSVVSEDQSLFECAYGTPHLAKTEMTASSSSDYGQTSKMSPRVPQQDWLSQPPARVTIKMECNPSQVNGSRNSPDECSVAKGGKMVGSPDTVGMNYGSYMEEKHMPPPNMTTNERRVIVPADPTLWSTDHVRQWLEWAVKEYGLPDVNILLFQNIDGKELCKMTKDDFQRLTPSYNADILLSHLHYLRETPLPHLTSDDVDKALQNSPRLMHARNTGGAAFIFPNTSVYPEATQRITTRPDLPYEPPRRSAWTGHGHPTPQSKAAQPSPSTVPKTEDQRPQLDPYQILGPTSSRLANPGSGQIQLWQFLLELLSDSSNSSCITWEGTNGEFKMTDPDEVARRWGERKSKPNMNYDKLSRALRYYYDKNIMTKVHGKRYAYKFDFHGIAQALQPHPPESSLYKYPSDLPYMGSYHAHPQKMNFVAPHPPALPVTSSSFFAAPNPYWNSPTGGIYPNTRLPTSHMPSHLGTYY
In short: as §1

[11] = molecular target: SPIB (Homo sapiens, UniProt Q01892 1-262)
Sequence of SPIB (Q01892 whole entry): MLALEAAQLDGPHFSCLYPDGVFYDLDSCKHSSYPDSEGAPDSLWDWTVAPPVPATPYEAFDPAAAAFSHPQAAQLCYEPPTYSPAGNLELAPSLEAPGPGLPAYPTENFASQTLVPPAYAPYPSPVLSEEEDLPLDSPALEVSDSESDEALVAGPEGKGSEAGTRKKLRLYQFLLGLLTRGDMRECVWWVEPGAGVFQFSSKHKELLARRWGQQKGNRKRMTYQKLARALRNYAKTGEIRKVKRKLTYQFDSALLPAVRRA
In short: as §1

[12] = molecular target: T7, ETV2 (Homo sapiens, UniProt O00321 1-342)
T7 sequence: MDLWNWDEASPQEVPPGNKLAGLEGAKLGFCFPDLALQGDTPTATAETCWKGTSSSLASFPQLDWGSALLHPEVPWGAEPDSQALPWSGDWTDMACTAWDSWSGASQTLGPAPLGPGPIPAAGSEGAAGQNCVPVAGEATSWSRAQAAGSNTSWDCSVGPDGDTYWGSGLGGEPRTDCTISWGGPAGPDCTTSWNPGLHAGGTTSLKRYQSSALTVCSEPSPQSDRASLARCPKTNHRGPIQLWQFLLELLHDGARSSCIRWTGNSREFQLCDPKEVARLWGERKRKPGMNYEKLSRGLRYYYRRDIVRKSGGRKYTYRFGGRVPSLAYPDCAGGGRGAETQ
In short: as §1

[13] = molecular target: T8, ELF3 (Homo sapiens, UniProt P78545 1-371)
T8 sequence: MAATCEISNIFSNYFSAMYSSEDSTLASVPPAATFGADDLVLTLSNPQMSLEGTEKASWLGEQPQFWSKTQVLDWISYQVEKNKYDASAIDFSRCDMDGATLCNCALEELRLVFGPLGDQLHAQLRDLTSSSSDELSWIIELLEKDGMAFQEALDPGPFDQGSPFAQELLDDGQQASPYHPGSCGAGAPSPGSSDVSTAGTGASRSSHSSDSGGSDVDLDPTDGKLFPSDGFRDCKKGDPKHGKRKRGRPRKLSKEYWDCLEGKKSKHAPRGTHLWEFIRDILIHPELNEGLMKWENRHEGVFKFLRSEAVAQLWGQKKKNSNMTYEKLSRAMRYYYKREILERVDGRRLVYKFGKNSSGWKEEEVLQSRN
In short: as §1

[14] = molecular target: T9, ERF (Homo sapiens, UniProt P50548 1-548)
T9 sequence: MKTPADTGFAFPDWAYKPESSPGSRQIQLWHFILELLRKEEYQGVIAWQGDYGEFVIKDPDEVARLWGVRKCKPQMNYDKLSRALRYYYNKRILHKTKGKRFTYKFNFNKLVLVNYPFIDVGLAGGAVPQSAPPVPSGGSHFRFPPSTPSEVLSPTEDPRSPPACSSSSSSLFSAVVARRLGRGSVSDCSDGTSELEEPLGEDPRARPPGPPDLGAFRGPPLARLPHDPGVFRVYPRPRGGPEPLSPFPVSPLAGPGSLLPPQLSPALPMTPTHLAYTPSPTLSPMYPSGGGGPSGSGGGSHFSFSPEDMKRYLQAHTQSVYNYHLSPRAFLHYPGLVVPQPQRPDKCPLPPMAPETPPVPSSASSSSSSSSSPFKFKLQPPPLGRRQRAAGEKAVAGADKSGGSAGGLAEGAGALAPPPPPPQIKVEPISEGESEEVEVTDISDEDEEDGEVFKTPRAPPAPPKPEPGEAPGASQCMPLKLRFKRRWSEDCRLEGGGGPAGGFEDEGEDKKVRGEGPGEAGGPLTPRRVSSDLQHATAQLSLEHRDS
In short: as §1

[15] = molecular target: T10, ETV3L (Homo sapiens, UniProt Q6ZN32 1-361)
T10 sequence: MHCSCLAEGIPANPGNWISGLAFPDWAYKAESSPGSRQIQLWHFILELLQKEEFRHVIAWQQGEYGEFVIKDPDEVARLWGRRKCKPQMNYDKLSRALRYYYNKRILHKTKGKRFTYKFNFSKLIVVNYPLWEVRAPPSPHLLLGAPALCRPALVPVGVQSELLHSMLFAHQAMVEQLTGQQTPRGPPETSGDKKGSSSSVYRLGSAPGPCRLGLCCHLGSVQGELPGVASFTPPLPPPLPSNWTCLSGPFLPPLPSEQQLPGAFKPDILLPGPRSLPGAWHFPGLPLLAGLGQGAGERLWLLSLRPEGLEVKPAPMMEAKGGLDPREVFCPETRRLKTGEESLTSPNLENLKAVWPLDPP
In short: as §1

[16] = molecular target: T11, ETS2 (Homo sapiens, UniProt P15036 1-469)
T11 sequence: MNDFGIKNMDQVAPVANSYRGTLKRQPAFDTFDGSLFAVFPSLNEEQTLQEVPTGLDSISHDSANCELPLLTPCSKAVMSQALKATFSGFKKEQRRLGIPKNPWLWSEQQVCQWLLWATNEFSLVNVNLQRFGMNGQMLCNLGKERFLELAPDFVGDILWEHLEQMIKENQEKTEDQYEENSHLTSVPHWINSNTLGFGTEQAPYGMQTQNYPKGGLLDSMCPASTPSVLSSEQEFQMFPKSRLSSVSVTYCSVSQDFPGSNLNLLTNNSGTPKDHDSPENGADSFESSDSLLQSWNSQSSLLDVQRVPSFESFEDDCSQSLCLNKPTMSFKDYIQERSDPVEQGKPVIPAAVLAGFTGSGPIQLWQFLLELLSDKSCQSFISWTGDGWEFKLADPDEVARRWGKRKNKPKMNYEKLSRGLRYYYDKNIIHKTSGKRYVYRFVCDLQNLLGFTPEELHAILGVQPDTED
In short: as §1

[17] = molecular target: T12, SPDEF (Homo sapiens, UniProt O95238 1-335)
T12 sequence: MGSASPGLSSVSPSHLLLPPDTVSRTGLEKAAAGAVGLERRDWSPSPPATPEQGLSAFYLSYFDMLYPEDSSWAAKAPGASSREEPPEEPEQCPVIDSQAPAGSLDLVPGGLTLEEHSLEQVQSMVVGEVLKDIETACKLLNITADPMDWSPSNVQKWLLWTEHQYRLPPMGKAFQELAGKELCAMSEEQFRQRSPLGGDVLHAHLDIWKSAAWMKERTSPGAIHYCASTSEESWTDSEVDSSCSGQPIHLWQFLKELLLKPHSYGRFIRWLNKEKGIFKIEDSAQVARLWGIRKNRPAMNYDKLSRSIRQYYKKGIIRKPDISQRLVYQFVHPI
In short: as §1

[18] = molecular target: ETV6 (Homo sapiens, UniProt P41212 1-452)
Sequence of ETV6 (P41212 whole entry): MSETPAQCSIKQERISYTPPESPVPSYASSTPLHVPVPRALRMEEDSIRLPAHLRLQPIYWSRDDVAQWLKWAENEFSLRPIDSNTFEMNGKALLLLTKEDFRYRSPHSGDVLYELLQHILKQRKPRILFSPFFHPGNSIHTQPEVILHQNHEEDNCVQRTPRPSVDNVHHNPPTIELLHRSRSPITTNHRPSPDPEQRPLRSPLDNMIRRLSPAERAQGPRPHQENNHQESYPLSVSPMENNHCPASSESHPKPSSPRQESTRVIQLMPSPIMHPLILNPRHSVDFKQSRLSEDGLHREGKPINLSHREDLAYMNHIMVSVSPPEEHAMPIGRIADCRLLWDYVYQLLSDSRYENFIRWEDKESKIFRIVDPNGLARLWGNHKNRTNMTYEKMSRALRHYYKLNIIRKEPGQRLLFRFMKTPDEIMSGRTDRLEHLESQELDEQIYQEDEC
In short: as §1

For TAGCGT, the binding signal [1] was 1 fold enrichment (6-mer frequency, TF over GST control), the binding signal [2] was 1.02 fold enrichment (6-mer frequency, TF over GST control) and the binding signal [3] was 1 fold enrichment (6-mer frequency, TF over GST control). The binding signal [4] was 1.03 fold enrichment (6-mer frequency, TF over GST control), the binding signal [5] was 1.02 fold enrichment (6-mer frequency, TF over GST control) and the binding signal [6] was 1.07 fold enrichment (6-mer frequency, TF over GST control). The binding signal [7] was 1.03 fold enrichment (6-mer frequency, TF over GST control), the binding signal [8] was 1 fold enrichment (6-mer frequency, TF over GST control) and the binding signal [9] was 1.04 fold enrichment (6-mer frequency, TF over GST control).
In the case of TAGGAT, the binding signal [10] is reported as 1.07 fold enrichment (6-mer frequency, TF over GST control), the binding signal [3] is reported as 1.06 fold enrichment (6-mer frequency, TF over GST control) and the binding signal [11] is reported as 1.03 fold enrichment (6-mer frequency, TF over GST control). For the same sequence, the binding signal [4] was 1.03 fold enrichment (6-mer frequency, TF over GST control), the binding signal [5] was 1 fold enrichment (6-mer frequency, TF over GST control) and the binding signal [12] was 1.03 fold enrichment (6-mer frequency, TF over GST control). The binding signal [13] was 1.03 fold enrichment (6-mer frequency, TF over GST control), the binding signal [14] was 1.02 fold enrichment (6-mer frequency, TF over GST control) and the binding signal [15] was 1.06 fold enrichment (6-mer frequency, TF over GST control). For the same sequence, the binding signal [16] was 1.03 fold enrichment (6-mer frequency, TF over GST control), the binding signal [17] was 1.22 fold enrichment (6-mer frequency, TF over GST control) and the binding signal [18] was 1.06 fold enrichment (6-mer frequency, TF over GST control).
